miR-122 inh: miR-122 suppressors via Renilla sensor increase, primary screen, cell-based, Huh7 psiCHECK-miR122, Renilla luciferase, single point. 48 h. actives 0.14% (n = 340,000). activation, % at 12.5 µM;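 active = mean activation of 30% or more, with every replicate also reaching 30%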;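 note: 0% = median of neutral control wells and 100% = median of positive control wells; higher luciferase signal means stronger suppression of miR-122 activity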
The depositor's hits bear a star. The sample as a whole holds a higher share of hits than the screen did.

How did CO[C@@H]1CN(C)C(=O)c2cc(NC(=O)C3CCOCC3)ccc2OC[C@@H](C)N(C)C[C@@H]1C do in these assays?
miR-122 inh: -1.8

Results for CC1(C)CC(=O)c2cnc(NC(=O)c3ccco3)nc2C1 ?
miR-122 inh: 37.6*

How did C[C@@H](O)C#Cc1ccc2c(c1)O[C@@H](CN(C)C(=O)c1ccncc1)[C@@H](C)CN([C@@H](C)CO)S2(=O)=O do in these assays?
miR-122 inh: 2.2

How did C[C@H]1CN([C@@H](C)CO)S(=O)(=O)c2ccc(-c3ccc(C(=O)N(C)C)cc3)cc2O[C@H]1CN(C)C(=O)Cc1ccccn1 do in these assays?
miR-122 inh: -10.4

What do the screens show for `C[C@@H]1CN([C@H](C)CO)C(=O)c2cc(-c3ccc(F)cc3)cnc2O[C@H]1CN(C)Cc1cccnc1`?
miR-122 inh: -2.4

How did CCCC#Cc1ccc2c(c1)O[C@H](CN(C)S(C)(=O)=O)[C@H](C)CN([C@H](C)CO)S2(=O)=O do in these assays?
miR-122 inh: -16.4

What do the screens show for `C[C@@H]1CN([C@H](C)CO)S(=O)(=O)c2ccc(-c3ccc(C(=O)N(C)C)cc3)cc2O[C@@H]1CN(C)C(=O)C1CCC1`?
miR-122 inh: 42.9*

What do the screens show for `C[C@H](O)C#Cc1ccc2c(c1)O[C@@H](CN(C)C)[C@H](C)CN([C@@H](C)CO)S2(=O)=O`?
miR-122 inh: 0.0

What do the screens show for `COc1ccc(S(=O)(=O)Nc2ccc3c(c2)CC(=O)N([C@H](C)CO)C[C@H](C)[C@H](CN(C)Cc2ccc(C(=O)Nc4ccccc4N)cc2)O3)cc1`?
miR-122 inh: -211.9

How did CC(C)NC(=O)N(C)C[C@@H]1Oc2cc(-c3ccccc3)ccc2S(=O)(=O)N([C@H](C)CO)C[C@@H]1C do in these assays?
miR-122 inh: -0.1

How did CN1C(=O)c2cc(NC(=O)c3ccc(C(F)(F)F)cc3)ccc2OC[C@@H]2O[C@H](CC(=O)NCc3ccc4c(c3)OCO4)CC[C@@H]21 do in these assays?
miR-122 inh: 33.3*

What do the screens show for `C[C@H]1CN([C@@H](C)CO)C(=O)c2cc(C#CC(C)(C)O)cnc2O[C@H]1CN(C)C(=O)C1CC1`?
miR-122 inh: 7.0

What do the screens show for `C[C@@H]1CN([C@H](C)CO)S(=O)(=O)c2ccc(Br)cc2O[C@@H]1CN(C)C(=O)CC1CC1`?
miR-122 inh: -18.1

What do the screens show for `C[C@H](O)C#Cc1ccc2c(c1)O[C@@H](CN(C)C(=O)c1ccncc1)[C@H](C)CN([C@@H](C)CO)S2(=O)=O`?
miR-122 inh: -2.8

Results for CCCC(=O)Nc1ccc2c(c1)OC[C@H](C)N(C(C)=O)C[C@H](C)[C@H](OC)CN(C)C2=O ?
miR-122 inh: 1.7

What do the screens show for `C[C@H](CO)N1C[C@H](C)[C@H](CN(C)S(=O)(=O)c2cccc(F)c2)Oc2ncc(C#CC3(O)CCCC3)cc2C1=O`?
miR-122 inh: 7.2

Results for CCCNC(=O)N(C)C[C@@H]1Oc2ncc(C#C[C@@H](C)O)cc2C(=O)N([C@@H](C)CO)C[C@@H]1C ?
miR-122 inh: 8.8

How did COc1cccc(CN(C(=O)Cc2c[nH]c3ccccc23)C(C(=O)NC2CCCCC2)c2cccs2)c1 (stereo not drawn) do in these assays?
miR-122 inh: -240.2

Results for C[C@H](CO)N1C[C@H](C)[C@@H](CN(C)CC2CCOCC2)Oc2cc(C#C[C@@H](C)O)ccc2S1(=O)=O ?
miR-122 inh: -19.8

Results for COc1ccccc1-c1cnc2c(c1)C(=O)N([C@H](C)CO)C[C@@H](C)[C@H](CN(C)C(=O)CN(C)C)O2 ?
miR-122 inh: -2.5

What do the screens show for `CC(=O)N(C)C[C@@H]1Oc2cc(C#C[C@H](C)O)ccc2S(=O)(=O)N([C@@H](C)CO)C[C@H]1C`?
miR-122 inh: 7.4

Results for COc1ccc(NC(=O)COC(=O)CCCc2c[nH]c3ccccc23)cc1 ?
miR-122 inh: 36.2*

What do the screens show for `C[C@@H]1CN([C@H](C)CO)C(=O)c2cc(N(C)C)ccc2O[C@@H]1CN(C)S(=O)(=O)c1ccc(Cl)cc1`?
miR-122 inh: -98.3

What do the screens show for `CN(C)S(=O)(=O)c1cccc(NC(=S)N/N=C/c2ccc(O)c(O)c2O)c1`?
miR-122 inh: 69.8*

Results for COCC#Cc1ccc2c(c1)O[C@@H](CN(C)C(C)=O)[C@H](C)CN([C@@H](C)CO)S2(=O)=O ?
miR-122 inh: -5.6

What do the screens show for `C[C@H](CO)N1C[C@H](C)[C@H](CN(C)Cc2ccccc2)Oc2cc(-c3ccncc3)ccc2S1(=O)=O`?
miR-122 inh: 3.6

What do the screens show for `C[C@@H]1CN([C@@H](C)CO)S(=O)(=O)c2ccc(C#CC3CC3)cc2O[C@@H]1CN(C)C(=O)c1cccc(F)c1`?
miR-122 inh: 41.7*

What do the screens show for `CO[C@H]1CN(C)C(=O)c2cc(NC(=O)c3ccc(F)cc3)ccc2OC[C@H](C)N(C)C[C@@H]1C`?
miR-122 inh: -0.7

What do the screens show for `COc1cccc(Nc2nc(NCC3CCCO3)c3ccccc3n2)c1` (stereo not drawn)?
miR-122 inh: 51.4*

How did CCCNC(=O)N(C)C[C@H]1Oc2ncc(C#C[C@H](C)O)cc2C(=O)N([C@@H](C)CO)C[C@@H]1C do in these assays?
miR-122 inh: 2.2
